Laboratory results as given in PubChem BioAssay.
Unmarked numbers belong to inactive results. For some of these results: Measured potencies and affinities stand elsewhere. Calls of active or inactive are those of the source. Unless noted, how the calls were made is not given here.

Experiments:
[1] = antimalarial activity against Dd2 strain (AID 2302;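 active means growth inhibition above 50% at the single 2 µM test dose, taken to imply half-maximal potency below 2 µM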;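 further: 0% = DMSO untreated growth and 100% = chloroquine plus artemisinin killed control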); details: P. falciparum Dd2 in RBCs, LDH growth readout, 72 h; at 2 µM; stronger effect = higher value
[2] = human hepatoma cell viability loss – ATP luminescence, cytotoxicity control for P. falciparum antimalarial project, primary screen (AID 2303;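 active means inhibition above 50%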;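 further: 0% = DMSO wells and 100% = digitonin-killed cells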); details: HepG2 viability, 24-48 h, at 10 µM, stronger effect = higher value
[3] = biological target: L-lactate dehydrogenase (Plasmodium falciparum (isolate CDC / Honduras)) (UniProt Q27743); assay: PfLDH activity inhibition – cell lysate, 3D7 strain, counter-screen for P. falciparum growth inhibition project (AID 2304);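 further: 0% = vehicle and 100% = reference inhibitor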; details: P. falciparum 3D7 crude extract, LDH APAD/NBT absorbance; at 2 µM; stronger effect = higher value
[4] = inhibition of 3D7 malaria parasite growth – strain 3D7 (AID 2306);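 further: 0% = DMSO wells and 100% = chloroquine plus artemisinin control wells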; details: P. falciparum 3D7 erythrocytic growth, LDH absorbance, 72 h; at 2 µM; stronger effect = higher value
[5] = biological target: Calcium-dependent protein kinase 1 (Plasmodium falciparum (isolate 3D7)) (UniProt P62344); assay: PfCDPK1 kinase inhibitors, biochemical, TCAMS library (AID 1159585; cut-off not given, nearly all actives have IC50 up to about 0.98 µM;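 further: inhibitors leave more ATP so luminescence rises with inhibition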); details: recombinant PfCDPK1, Kinase-Glo ATP depletion luminescence
[6] = biological target: Plasmodium falciparum protein kinase 6 (PK6, PF3D7_1337100) (UniProt Q8IDW1); assay: PfPK6 kinase inhibitors, biochemical, TCAMS library (AID 1159586); details: recombinant PfPK6, Kinase-Glo ATP depletion luminescence
[7] = biological target: Protein kinase 7 (PK7), Plasmodium falciparum 3D7 (PF3D7_0213400) (UniProt Q7YTF7); assay: inhibition of Plasmodium PK7 catalytic activity – biochemical, TCAMS antimalarial set, Kinase-Glo luminescence (AID 1159587); details: recombinant PfPK7, Kinase-Glo ATP depletion luminescence
[8] = biological target: Calcium-dependent protein kinase 4 (Plasmodium falciparum (isolate 3D7)) (UniProt Q8IBS5); assay: PfCDPK4 kinase inhibitors, biochemical, TCAMS library (AID 1159588; cut-off not given, nearly all actives have IC50 up to about 0.91 µM); details: recombinant PfCDPK4, Kinase-Glo ATP depletion luminescence
Calcium-dependent protein kinase 4 (Plasmodium falciparum (isolate 3D7)), sequence (Q8IBS5 whole entry, looked up): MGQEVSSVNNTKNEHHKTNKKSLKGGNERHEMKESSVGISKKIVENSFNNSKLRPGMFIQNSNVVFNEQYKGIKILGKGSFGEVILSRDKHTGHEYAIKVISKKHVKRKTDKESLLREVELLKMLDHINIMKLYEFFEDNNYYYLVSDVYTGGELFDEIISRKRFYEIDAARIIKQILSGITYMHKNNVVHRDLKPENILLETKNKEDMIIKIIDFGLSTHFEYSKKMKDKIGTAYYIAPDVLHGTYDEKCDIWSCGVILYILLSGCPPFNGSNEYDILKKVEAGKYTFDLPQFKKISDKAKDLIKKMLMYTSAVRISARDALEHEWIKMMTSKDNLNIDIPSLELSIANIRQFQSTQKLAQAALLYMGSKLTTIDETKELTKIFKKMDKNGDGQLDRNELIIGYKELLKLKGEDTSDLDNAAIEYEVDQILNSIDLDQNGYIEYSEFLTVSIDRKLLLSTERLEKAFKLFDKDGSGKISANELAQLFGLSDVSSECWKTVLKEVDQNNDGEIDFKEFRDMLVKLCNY

Protein kinase 7 (PK7), Plasmodium falciparum 3D7 (PF3D7_0213400), sequence (Q7YTF7 1-343): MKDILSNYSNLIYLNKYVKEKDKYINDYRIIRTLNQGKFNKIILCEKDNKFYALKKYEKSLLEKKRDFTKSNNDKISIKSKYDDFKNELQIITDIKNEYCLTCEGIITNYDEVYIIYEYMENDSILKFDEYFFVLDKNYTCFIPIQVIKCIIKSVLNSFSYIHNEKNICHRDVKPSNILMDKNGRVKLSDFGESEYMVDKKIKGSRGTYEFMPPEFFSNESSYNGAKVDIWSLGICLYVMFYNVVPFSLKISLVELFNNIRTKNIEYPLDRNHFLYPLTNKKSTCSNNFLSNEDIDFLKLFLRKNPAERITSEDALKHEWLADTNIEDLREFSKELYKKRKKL
Plasmodium falciparum protein kinase 6 (PK6, PF3D7_1337100), sequence (Q8IDW1 1-305): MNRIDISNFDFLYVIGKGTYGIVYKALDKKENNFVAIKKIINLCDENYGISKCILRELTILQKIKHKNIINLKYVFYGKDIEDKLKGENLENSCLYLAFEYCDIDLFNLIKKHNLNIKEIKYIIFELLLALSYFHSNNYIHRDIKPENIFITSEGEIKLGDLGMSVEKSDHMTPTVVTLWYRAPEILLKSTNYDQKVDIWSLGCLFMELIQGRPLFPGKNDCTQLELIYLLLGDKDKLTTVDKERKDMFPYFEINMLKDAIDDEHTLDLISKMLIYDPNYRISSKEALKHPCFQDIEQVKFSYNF
Calcium-dependent protein kinase 1 (Plasmodium falciparum (isolate 3D7)), sequence (P62344 whole entry, looked up): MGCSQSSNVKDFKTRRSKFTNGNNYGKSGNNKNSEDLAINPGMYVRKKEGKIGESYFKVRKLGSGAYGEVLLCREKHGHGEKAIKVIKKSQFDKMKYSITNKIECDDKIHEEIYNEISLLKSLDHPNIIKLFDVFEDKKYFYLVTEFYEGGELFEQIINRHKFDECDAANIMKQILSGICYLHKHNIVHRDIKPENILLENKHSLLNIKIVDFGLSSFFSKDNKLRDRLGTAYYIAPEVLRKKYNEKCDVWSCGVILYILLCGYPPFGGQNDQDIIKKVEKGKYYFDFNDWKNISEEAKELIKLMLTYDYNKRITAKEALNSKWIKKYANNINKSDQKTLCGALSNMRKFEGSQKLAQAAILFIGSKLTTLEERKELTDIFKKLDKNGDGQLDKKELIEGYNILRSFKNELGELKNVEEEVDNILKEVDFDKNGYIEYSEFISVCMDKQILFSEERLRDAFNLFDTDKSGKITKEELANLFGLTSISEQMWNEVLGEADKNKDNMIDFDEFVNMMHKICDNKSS
L-lactate dehydrogenase (Plasmodium falciparum (isolate CDC / Honduras)), sequence (Q27743 whole entry, looked up): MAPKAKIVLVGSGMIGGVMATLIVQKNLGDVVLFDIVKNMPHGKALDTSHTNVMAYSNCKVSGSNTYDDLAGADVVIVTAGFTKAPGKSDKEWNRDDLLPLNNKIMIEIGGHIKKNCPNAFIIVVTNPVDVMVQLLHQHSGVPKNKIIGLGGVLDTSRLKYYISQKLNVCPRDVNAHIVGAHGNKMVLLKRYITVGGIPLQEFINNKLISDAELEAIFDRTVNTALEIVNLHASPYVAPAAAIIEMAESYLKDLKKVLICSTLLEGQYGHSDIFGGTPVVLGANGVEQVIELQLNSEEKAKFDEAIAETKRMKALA

SMILES	growth inhibition [1]	inhibition [2]	inhibition [3] [%]	growth inhibition [4]	outcome [5]	outcome [6]	outcome [7]	outcome [8]
Cc1ccnc(NC(c2ccc(Cl)c([N+](=O)[O-])c2)c2ccc3cccnc3c2O)c1 (stereo not given)	57% (active)	47%	6	89% (active)	inactive	inactive	inactive	inactive
c1ccc(Oc2ccc(Nc3ccnc4cc(-c5cccc(CNCCN6CCOCC6)c5)ccc34)cc2)cc1	98% (active)	12%	7	102% (active)	inactive	inactive	inactive	inactive
O=C(/C=C/c1ccc(Cl)c(Cl)c1)NCCCCCCN1CCN(C(=O)Nc2ccc(OC(F)F)cc2)CC1	15%	44%	-4	91% (active)	inactive	inactive	inactive	inactive
CN(C)c1ccc(CN2CCCC(CNC(=O)c3ccc(-c4cccc(C(F)(F)F)c4)s3)C2)cc1 (stereo not given)	37%	32%	0	89% (active)	inactive	inactive	inactive	inactive
O=[N+]([O-])c1cccc(CNC2CCN(Cc3ccc(-c4ccccc4)cc3)CC2)c1	96% (active)	25%	1	100% (active)	inactive	inactive	inactive	inactive
CCCCCCCCCN(CCC)C(=O)[C@@H]1OC(C(=O)OC(c2ccccc2)c2ccccc2)=C[C@H](NC(=O)OC(C)(C)C)[C@H]1NC(C)=O	49%	0%	-1	91% (active)	inactive	inactive	inactive	inactive
CCC(C)c1ccc(-n2c(Nc3ccccc3)nc3cc(S(N)(=O)=O)ccc32)cc1 (stereo not given)	28%	0%	4	88% (active)	inactive	inactive	inactive	inactive
CS(=O)(=O)NCCCNCc1ccc(-c2ccc(-c3nc4ccc(F)cc4[nH]3)cc2)cc1	97% (active)	17%	-1	100% (active)	inactive	inactive	inactive	inactive
CO/C(=C\C=C/c1cc2cc(Cl)c(Cl)cc2[nH]1)C(=O)NC1CC(C)(C)N(C)C(C)(C)C1	34%	65% (active)	-1	93% (active)	inactive	inactive	inactive	inactive
CC(C)CCN1CCCN(Cc2ccc(C(=O)Nc3ccc(C(C)(C)C)cc3)cc2)CC1	12%	49%	-1	92% (active)	inactive	inactive	inactive	inactive
CC(CNC(=O)[C@H]1CNCCN1C(=O)CCCc1ccccc1)c1ccccc1 (stereo not given in full)	1%	12%	3	94% (active)	inactive	inactive	inactive	inactive
Cc1noc(C)c1-c1cccc(CNCc2ccc(-c3ccc(-c4nc5ccccc5[nH]4)s3)cc2)c1	79% (active)	41%	-6	103% (active)	inactive	inactive	inactive	inactive
NC1=NC(c2ccccc2)(c2ccccc2)C(=O)N1Cc1ccccc1Br	38%	36%	4	93% (active)	inactive	inactive	inactive	inactive
Cc1[nH]n(-c2cccc(Cl)c2)c(=O)c1-c1ccc(Cl)cc1	41%	0%	-8	99% (active)	inactive	inactive	inactive	inactive
O=C(N[C@H]1CCN(Cc2ccc(OCCN3CCNCC3)c(Cl)c2)C1)c1ccc(Cl)c(Cl)c1	5%	50% (active)	-1	101% (active)	inactive	inactive	inactive	inactive
CCc1c(CCNCCCCCCNCCc2ccc(OC)cc2)ccc(OC)c1OC	-1%	16%	8	98% (active)	inactive	inactive	inactive	inactive
O=C(Nc1ccc(Cl)cc1)Nc1cccc(-c2ccc(-c3nc4ccc(F)cc4[nH]3)cc2)c1	99% (active)	73% (active)	-1	101% (active)	inactive	inactive	inactive	inactive
COc1ccccc1-c1csc(C(=O)NCC2CCN(Cc3ccc(C(C)(C)C)cc3)C2)c1 (stereo not given)	11%	29%	0	93% (active)	inactive	inactive	inactive	inactive
CC(C)c1ccc(N(CC(=O)N/N=C/c2ccc(C(F)(F)F)cc2)S(=O)(=O)c2ccc(C(F)(F)F)cc2)cc1	44%	2%	3	91% (active)	inactive	inactive	inactive	inactive
NC(=O)c1ccccc1Nc1nc(Nc2ccc(N3CCOCC3)cc2)ncc1[N+](=O)[O-]	96% (active)	53% (active)	1	98% (active)	inactive	inactive	inactive	inactive
